According to PubChem BioAssay (NCATS):
Records with an inconclusive call do not appear. Entries that show only a call come without a potency. Unmarked numbers belong to inactive results. Calls of active or inactive are those of the source. Calls come from the whole dose curve; as a rule, active = well fitted curve in the direction sought with a large enough effect; inconclusive = small, poorly fitted or top-dose-only effect, or another doubt; inactive = no such curve, though single readings can be large; an effect the other way counts as inactive or inconclusive.

Columns and labels:
[1] = Quantitative highthroughput screen to assess conditional lethalithy of NOMO1 cells grown in RPMI1640 with untreated serum (RPMI+s) (AID 1963876); note: nearly all actives have a fitted effect of over 35% in size; note: potency is the fitted concentration of half-maximal effect
In short: (§1)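 Each medium arm—HPLM with 10% dialyzed FBS, or RPMI1640 with 5 mM glucose and 10% untreated or dialyzed FBS—was screened against an 11-point, 3-fold compound titration for 48 h at 37 °C, with CellTiter-Glo luminescence as endpoint.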

[2] = Quantitative highthroughput screen to assess conditional lethalithy of NOMO1 cells grown in Human Plasma-Like Medium with dialyzed fetal bovine serum (HPLM+ds) (AID 1963878); note: nearly all actives have a fitted effect of over 35% in size; note: potency is the fitted concentration of half-maximal effect
In short: as §1

[3] = Quantitative highthroughput screen to assess conditional lethalithy of P12 Ichikawa cells grown in Human Plasma-Like Medium with dialyzed fetal bovine serum (HPLM+ds) (AID 1963879); conditions: Potency: viability; note: nearly all actives have a fitted effect of over 35% in size; note: potency is the fitted concentration of half-maximal effect; for viability: series mostly up to about 46 µM
In short: as §1

[4] = Quantitative highthroughput screen to assess conditional lethalithy of P12 Ichikawa cells grown in RPMI1640 with dialyzed fetal bovine serum (RPMI+ds) (AID 1963880); conditions: Potency: P12-Ichikawa viability; note: nearly all actives have a fitted effect of over 35% in size; note: potency is the fitted concentration of half-maximal effect
In short: as §1

[5] = Quantitative highthroughput screen to assess conditional lethalithy of P12 Ichikawa cells grown in RPMI1640 with untreated serum (RPMI+s) (AID 1963881); conditions: Potency: viability; note: nearly all actives have a fitted effect of over 35% in size; note: potency is the fitted concentration of half-maximal effect; for viability: series mostly up to about 46 µM
In short: as §1

[6] = Quantitative highthroughput screen to assess conditional lethalithy of SEM cells grown in Human Plasma-Like Medium with dialyzed fetal bovine serum (HPLM+ds) (AID 1963882); note: nearly all actives have a fitted effect of over 35% in size; note: potency is the fitted concentration of half-maximal effect; for viability: series mostly up to about 46 µM
In short: as §1

[7] = Quantitative highthroughput screen to assess conditional lethalithy of SEM cells grown in RPMI1640 with unreated serum (RPMI+s) (AID 1963883); note: nearly all actives have a fitted effect of over 35% in size; note: potency is the fitted concentration of half-maximal effect
In short: as §1

[8] = Quantitative highthroughput screen to assess conditional lethalithy of SEM cells grown in RPMI1640 with dialyzed fetal bovine serum (RPMI+ds) (AID 1963884); note: nearly all actives have a fitted effect of over 35% in size; note: potency is the fitted concentration of half-maximal effect; for viability: series mostly up to about 46 µM
In short: as §1

[9] = Quantitative highthroughput screen to assess conditional lethalithy of NOMO1 cells grown in RPMI1640 with dialyzed fetal bovine serum (RPMI+ds) (AID 1963877); note: nearly all actives have a fitted effect of over 30% in size; note: potency is the fitted concentration of half-maximal effect; for viability: series mostly up to about 46 µM
In short: as §1

[10] = Cellular viability qHTS for adrenocortical cancer (ACC) cell line SW-13 (AID 1963989); conditions: SW-13 ACC cells viability, CellTiter-Glo, 48 h; activity (max response): active compounds read low;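 note: cells grown in serum-free medium with ITS supplement; nearly all actives have a fitted effect of over 65% in size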
In short: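 48 h treatment, SW-13 in ITS/DMEM serum-free; doses up to 46 uM; readout CellTiter-Glo luminescence; curve fit four-parameter logistic.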

[11] = Cellular viability qHTS for adrenocortical cancer (ACC) cell line NCI-H295R (AID 1963990); note: nearly all actives have a fitted effect of over 60% in size
In short: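 Compound titrations (up to 46 uM final) are applied to NCI-H295R cultures for 48 h at 37C. Viable cell number is estimated by CellTiter-Glo signal, normalised to DMSO and doxorubicin controls.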

| Structure (SMILES) | Potency [1] | Potency [2] | Potency [3] | Potency [4] | Potency [5] | Potency [6] | Potency [7] | Potency [8] | Potency [9] | activity (max response) [10] [%] | Potency [11] |
| --- | --- | --- | --- | --- | --- | --- | --- | --- | --- | --- | --- |
| CN1CC(=O)N2C(Cc3c([nH]c4ccccc34)[C@H]2c2ccc3c(c2)OCO3)C1=O (stereo partly specified) | inactive | inactive | inactive | inactive | inactive | inactive | inactive | inactive |  |  |  |
| COc1ccc(-c2c(-c3ccc(O)cc3O)n[nH]c2C)cc1 | inactive |  |  | inactive |  |  | 19.1 µM (active) |  | inactive | -14.3 | inactive |
| O=C1CN2Cc3c(ccc(Cl)c3Cl)N=C2N1 | inactive |  |  |  |  | inactive |  |  | inactive | 2.15 |  |
| CCOC(=O)C1=C[C@@H](OC(CC)CC)[C@H](NC(C)=O)[C@@H](N)C1 | inactive | inactive | inactive | inactive | inactive |  | inactive |  |  | 7.32 | inactive |
| O=C(O)C1=NC(C(=O)O)CC(C=CN2c3cc(O)c(OC4OC(CO)C(O)C(O)C4O)cc3CC2C(=O)O)=C1 (stereo unspecified) | inactive | inactive | inactive | inactive | inactive | inactive | inactive | inactive |  |  |  |
| COc1cc2c(cc1OC)CN(CCc1ccc(NC(=O)c3cccc4c(=O)c5cccc(OC)c5[nH]c34)cc1)CC2 | 4.69 µM (active) | 1.32 µM (active) | 1.18 µM (active) | 2.96 µM (active) | 3.72 µM (active) | 4.18 µM (active) | 1.05 µM (active) | 0.935 µM (active) |  | -3.54 |  |
| OC[C@H]1O[C@@H](O[C@H]2[C@@H](O)[C@@](O)(CO)O[C@@H]2CO)[C@H](O)[C@@H](O)[C@@H]1O | inactive |  |  |  |  |  | inactive | inactive | inactive |  |  |
| CC(C)(C)OC(=O)CN(Cc1ccc(Cl)cc1)Cc1ccc([N+](=O)[O-])s1 | inactive |  |  |  | inactive |  |  |  | inactive | -11.1 | inactive |
| CCCCN(CCCC)CC(O)c1cc(Cl)cc2c1-c1ccc(Cl)cc1C2=Cc1ccc(Cl)cc1 (stereo unspecified) | inactive | inactive | inactive | inactive | inactive | inactive |  | inactive |  |  |  |
| COc1cc(N2CCC(C(N)=O)CC2)ccc1Nc1nc(N)c(Cl)c(Nc2ccccc2S(=O)(=O)C(C)C)n1 | 20.9 µM (active) | 16.6 µM (active) | 23.5 µM (active) | 18.7 µM (active) | 18.7 µM (active) | 8.33 µM (active) | 4.18 µM (active) | 9.35 µM (active) |  |  |  |
| C[C@@H](O)[C@H]1C(=O)N2C(C(=O)OCOC(=O)C(C)(C)C)=C(SC3CN(C4=NCCS4)C3)[C@H](C)[C@H]12 | inactive |  |  |  |  | inactive |  | inactive | 7.43 µM (active) |  |  |
| O=C1NC(=O)C(=Cc2cccc(C(F)(F)F)c2)S1 | inactive | inactive | inactive | inactive | inactive | inactive |  |  |  |  |  |
| CC(C)(N)C(=O)N[C@H](COCc1ccccc1)C(=O)N1CCC2(CC1)CN(S(C)(=O)=O)c1ccccc12 | inactive |  |  | 23.5 µM (active) | 26.4 µM (active) |  |  |  | 10.5 µM (active) | -9.29 | inactive |
| C[C@@H]1CCN(C(=O)CC#N)C[C@H]1N(C)c1ncnc2[nH]ccc12 | inactive | inactive | inactive | inactive | inactive | inactive | inactive |  |  |  |  |
| Cc1c(C)n(Cc2ccc(-c3ccccc3C(=O)O)cc2)c2ccc(C(=O)N[C@@H](C)c3ccc([N+](=O)[O-])cc3)cc12 | 9.35 µM (active) |  |  | 10.5 µM (active) |  | inactive | inactive | inactive | 9.35 µM (active) |  |  |
| CC(=O)N1CCN(c2ccc(OCc3nn(C)c(C)c3-c3cccc4c(CCCOc5cccc6ccccc56)c(C(=O)O)n(Cc5cccnc5)c34)cc2)CC1 | 1.66 µM (active) |  |  |  | 10.5 µM (active) | inactive |  | inactive | 2.64 µM (active) |  |  |
| O=C(O)c1ccc(O)c2ncc(N3CCOCC3)cc12 | inactive |  |  |  |  |  |  | 18.7 µM (active) | inactive | -5.09 | inactive |
| CC(=O)N1CCN(c2ccc(OCc3nn(C)c(C)c3-c3cccc4c(CCCOc5cc(C)c(Cl)c(C)c5)c(C(=O)O)n(Cc5cccnc5)c34)cc2)CC1 | inactive |  |  |  |  |  | 18.7 µM (active) | 20.9 µM (active) | inactive |  |  |
| Cc1cccc(-c2[nH]ncc2-c2ccc3ncccc3n2)n1 | inactive |  |  |  |  |  |  |  | 18.7 µM (active) | 4.45 | inactive |
| CCC(=O)O[C@]1(C(=O)CO)CC[C@H]2[C@@H]3CCC4=CC(=O)CC[C@]4(C)[C@@H]3CC[C@@]21C | inactive |  |  |  |  |  | 0.743 µM (active) | 1.18 µM (active) | 10.5 µM (active) |  |  |
| O=C(O)C=Cc1ccc(Cn2ccnc2)cc1 | inactive | inactive | inactive | inactive | inactive | inactive |  | inactive |  |  |  |
| CC(COc1ccccc1)N(CCCl)Cc1ccccc1 (stereo unspecified) | 0.166 µM (active) | 0.209 µM (active) | 2.35 µM (active) | 2.96 µM (active) | 2.64 µM (active) | inactive | inactive | inactive |  | -3.42 | inactive |
| COc1ccc(-c2oc3c(CC=C(C)C)c(OC4O[C@H](CO)[C@@H](O)[C@H](O)[C@@H]4O)cc(O)c3c(=O)c2OC2O[C@@H](C)[C@H](O)[C@@H](O)[C@@H]2O)cc1 (stereo partly specified) | inactive |  |  | inactive |  | 18.7 µM (active) | 13.2 µM (active) | 18.7 µM (active) | inactive |  |  |
